Here are results for one molecule from PubChem BioAssay AID1053118 (Broad Institute, 2014).

Results with a measured potency or affinity are listed apart. Activity calls are given as the source filed them.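 How the source made its calls: active means fitted half-maximal concentration for ATP signal loss at most twice the top valid dose; inconclusive means flat curve between -70 and -30%, or an invalid fit; inactive means flat within ±30%, wrong direction, or potency past limit.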

This test can be described thus: viability loss in HepG2 hepatoma cells – cell-based, cherry-picks, set 5, cytotoxicity control, dose response (AID 1053118).

As for `C=C1C(=O)O[C@@H]2C[C@@H](C)[C@@H]3C=CC(=O)[C@@]3(C)[C@@H](O)[C@H]12`, the molecule was called inactive.
